Results reported in the supplement of paper PMC11732987, “Enantioselective OTUD7B fragment discovery through chemoproteomics screening and high-throughput optimisation” (Communications Chemistry, 2025).

Legend:
Assay in all cases: log2 ratio of Biotin-Ahx-Ub-VS probe labelling (fragment/DMSO); higher = less target engagement (more negative = stronger competition), active = hit call of the paper (q ≤ 0.05, log2 ratio ≤ -1)
Details in all cases: compound concentration: 200 uM; treatment time: 3 h
[1] = target: T1, USP19 (UniProt O94966)
T1 sequence (whole entry): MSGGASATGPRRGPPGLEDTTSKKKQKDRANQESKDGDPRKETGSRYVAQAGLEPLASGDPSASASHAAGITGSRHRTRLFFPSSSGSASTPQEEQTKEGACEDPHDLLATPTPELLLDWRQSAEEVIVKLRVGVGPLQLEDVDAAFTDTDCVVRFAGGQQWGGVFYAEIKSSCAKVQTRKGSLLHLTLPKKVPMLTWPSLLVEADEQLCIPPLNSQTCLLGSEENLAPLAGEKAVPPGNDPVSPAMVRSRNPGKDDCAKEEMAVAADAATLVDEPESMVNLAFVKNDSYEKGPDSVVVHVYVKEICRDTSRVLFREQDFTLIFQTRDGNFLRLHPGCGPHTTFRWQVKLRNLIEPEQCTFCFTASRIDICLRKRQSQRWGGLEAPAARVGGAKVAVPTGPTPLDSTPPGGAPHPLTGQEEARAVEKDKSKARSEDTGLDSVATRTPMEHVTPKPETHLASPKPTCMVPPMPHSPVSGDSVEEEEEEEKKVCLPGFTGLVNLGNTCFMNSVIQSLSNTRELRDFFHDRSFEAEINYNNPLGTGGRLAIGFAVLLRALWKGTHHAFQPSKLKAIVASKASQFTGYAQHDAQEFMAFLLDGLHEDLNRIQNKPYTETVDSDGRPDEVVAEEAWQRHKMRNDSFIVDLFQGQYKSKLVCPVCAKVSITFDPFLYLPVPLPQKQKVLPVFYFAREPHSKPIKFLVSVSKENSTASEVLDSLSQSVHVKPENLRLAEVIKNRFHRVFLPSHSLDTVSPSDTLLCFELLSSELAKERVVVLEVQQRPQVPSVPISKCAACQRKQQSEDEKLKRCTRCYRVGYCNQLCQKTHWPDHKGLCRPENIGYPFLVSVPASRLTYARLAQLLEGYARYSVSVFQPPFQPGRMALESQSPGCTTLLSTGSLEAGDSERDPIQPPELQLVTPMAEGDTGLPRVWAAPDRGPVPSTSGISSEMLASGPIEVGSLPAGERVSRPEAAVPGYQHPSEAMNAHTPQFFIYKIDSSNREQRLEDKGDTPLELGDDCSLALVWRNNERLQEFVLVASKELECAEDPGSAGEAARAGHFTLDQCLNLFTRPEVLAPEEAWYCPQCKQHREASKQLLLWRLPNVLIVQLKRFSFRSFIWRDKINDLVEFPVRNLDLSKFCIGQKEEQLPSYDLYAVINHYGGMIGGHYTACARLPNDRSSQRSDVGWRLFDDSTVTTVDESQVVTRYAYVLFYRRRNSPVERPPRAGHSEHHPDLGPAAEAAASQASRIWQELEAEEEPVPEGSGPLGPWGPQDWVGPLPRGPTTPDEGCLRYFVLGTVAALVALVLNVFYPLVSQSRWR
Outline: (§1)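 Labelled DUBs from HEK293T lysate were NeutrAvidin-enriched, digested with LysC and trypsin, and run by diaPASEF LC-MS/MS. Before that, each 495 µg sample in Tris/CHAPS/IGEPAL buffer with protease inhibitors was treated in triplicate with fragment at 200 µM or vehicle for 3 h, then with Biotin-Ahx-Ub-VS at 0.5 µM final for 1 h. Values are average log2 ratios of fragment over vehicle by unpaired t-test, based on global-median-normalised Spectronaut label-free quantities from proteins with ≥2 unique peptides.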

[2] = target: T2, USP22 (UniProt Q9UPT9)
T2 sequence (whole entry): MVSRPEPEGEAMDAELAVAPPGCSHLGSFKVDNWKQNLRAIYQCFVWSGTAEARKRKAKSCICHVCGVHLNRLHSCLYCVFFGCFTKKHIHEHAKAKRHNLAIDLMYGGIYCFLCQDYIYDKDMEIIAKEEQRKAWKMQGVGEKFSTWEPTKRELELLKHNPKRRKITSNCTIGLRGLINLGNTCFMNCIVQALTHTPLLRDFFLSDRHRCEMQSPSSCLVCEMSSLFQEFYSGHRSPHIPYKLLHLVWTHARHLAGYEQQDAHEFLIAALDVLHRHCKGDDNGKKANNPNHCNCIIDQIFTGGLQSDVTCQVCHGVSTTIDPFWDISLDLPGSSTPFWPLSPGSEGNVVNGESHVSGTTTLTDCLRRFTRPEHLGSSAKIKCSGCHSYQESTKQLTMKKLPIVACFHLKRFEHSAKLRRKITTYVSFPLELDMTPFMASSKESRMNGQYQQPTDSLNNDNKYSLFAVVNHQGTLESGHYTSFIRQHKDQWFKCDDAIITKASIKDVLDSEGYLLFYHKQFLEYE
Outline: as §1

[3] = target: USP24 (UniProt Q9UPU5)
Sequence of USP24 (Q9UPU5 whole entry): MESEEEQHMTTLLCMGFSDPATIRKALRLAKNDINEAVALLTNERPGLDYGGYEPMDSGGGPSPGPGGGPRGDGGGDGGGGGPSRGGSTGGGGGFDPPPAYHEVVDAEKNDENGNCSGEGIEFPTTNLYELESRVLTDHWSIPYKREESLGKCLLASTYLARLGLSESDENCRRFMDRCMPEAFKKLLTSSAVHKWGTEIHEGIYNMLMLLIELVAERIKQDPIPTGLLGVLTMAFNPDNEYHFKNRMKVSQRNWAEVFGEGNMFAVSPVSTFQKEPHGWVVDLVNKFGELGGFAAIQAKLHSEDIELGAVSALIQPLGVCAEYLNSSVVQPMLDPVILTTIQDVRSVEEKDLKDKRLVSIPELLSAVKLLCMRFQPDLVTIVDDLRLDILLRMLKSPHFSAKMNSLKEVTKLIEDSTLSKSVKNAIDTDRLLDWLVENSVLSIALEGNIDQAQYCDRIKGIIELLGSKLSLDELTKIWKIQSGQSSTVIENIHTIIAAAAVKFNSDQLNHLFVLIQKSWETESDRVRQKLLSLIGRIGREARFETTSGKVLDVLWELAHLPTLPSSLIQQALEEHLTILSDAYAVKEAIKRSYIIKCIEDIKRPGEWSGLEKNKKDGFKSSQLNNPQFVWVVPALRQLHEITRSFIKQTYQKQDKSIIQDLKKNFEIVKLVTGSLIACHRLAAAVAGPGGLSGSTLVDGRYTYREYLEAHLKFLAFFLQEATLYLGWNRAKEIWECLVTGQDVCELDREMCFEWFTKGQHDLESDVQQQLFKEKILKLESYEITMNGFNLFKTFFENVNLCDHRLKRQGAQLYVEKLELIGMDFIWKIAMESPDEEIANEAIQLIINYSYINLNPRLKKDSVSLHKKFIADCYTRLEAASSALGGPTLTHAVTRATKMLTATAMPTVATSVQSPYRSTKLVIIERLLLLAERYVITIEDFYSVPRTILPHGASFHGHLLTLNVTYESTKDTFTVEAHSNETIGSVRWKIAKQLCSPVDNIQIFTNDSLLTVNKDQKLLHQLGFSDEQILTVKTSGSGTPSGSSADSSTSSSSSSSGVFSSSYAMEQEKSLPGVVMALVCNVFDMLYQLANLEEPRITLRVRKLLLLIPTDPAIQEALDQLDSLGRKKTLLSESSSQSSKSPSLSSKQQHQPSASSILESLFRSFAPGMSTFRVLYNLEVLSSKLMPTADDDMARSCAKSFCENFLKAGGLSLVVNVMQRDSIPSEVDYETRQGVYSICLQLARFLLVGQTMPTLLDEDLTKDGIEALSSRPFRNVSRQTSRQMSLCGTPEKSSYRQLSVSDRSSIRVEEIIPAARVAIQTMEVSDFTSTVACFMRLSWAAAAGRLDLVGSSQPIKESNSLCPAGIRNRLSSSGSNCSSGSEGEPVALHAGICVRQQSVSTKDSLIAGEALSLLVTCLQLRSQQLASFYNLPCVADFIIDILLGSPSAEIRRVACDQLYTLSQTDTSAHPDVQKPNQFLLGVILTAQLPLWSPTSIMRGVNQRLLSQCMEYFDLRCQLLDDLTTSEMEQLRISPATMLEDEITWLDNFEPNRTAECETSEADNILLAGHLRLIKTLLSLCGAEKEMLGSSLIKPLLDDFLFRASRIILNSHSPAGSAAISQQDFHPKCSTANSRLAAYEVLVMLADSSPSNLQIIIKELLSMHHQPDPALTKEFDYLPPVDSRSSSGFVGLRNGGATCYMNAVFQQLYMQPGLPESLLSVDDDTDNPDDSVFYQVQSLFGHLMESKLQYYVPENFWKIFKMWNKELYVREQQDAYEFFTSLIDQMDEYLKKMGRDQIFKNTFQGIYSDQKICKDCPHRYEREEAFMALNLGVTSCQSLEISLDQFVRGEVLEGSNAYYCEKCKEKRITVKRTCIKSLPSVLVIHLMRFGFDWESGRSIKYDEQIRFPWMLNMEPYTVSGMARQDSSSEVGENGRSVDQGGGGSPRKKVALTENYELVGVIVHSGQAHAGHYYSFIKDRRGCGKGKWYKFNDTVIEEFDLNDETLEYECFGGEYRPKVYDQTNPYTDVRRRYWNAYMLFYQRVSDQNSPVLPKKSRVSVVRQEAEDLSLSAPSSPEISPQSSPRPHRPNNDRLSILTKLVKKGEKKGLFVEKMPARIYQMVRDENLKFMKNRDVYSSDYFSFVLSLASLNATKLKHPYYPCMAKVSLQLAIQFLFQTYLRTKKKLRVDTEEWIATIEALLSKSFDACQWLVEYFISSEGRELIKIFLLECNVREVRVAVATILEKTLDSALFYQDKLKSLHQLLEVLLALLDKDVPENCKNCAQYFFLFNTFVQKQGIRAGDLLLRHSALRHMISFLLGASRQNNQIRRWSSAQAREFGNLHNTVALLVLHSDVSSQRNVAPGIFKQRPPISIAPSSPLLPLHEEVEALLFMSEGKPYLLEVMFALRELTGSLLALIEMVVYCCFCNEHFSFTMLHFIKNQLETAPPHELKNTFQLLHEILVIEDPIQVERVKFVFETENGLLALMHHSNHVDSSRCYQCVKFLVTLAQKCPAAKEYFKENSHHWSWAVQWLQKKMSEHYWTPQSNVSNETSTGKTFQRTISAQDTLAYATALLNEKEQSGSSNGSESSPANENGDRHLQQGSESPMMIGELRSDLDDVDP
Outline: as §1

[4] = target: T3, USP25 (UniProt Q9UHP3)
T3 sequence (whole entry): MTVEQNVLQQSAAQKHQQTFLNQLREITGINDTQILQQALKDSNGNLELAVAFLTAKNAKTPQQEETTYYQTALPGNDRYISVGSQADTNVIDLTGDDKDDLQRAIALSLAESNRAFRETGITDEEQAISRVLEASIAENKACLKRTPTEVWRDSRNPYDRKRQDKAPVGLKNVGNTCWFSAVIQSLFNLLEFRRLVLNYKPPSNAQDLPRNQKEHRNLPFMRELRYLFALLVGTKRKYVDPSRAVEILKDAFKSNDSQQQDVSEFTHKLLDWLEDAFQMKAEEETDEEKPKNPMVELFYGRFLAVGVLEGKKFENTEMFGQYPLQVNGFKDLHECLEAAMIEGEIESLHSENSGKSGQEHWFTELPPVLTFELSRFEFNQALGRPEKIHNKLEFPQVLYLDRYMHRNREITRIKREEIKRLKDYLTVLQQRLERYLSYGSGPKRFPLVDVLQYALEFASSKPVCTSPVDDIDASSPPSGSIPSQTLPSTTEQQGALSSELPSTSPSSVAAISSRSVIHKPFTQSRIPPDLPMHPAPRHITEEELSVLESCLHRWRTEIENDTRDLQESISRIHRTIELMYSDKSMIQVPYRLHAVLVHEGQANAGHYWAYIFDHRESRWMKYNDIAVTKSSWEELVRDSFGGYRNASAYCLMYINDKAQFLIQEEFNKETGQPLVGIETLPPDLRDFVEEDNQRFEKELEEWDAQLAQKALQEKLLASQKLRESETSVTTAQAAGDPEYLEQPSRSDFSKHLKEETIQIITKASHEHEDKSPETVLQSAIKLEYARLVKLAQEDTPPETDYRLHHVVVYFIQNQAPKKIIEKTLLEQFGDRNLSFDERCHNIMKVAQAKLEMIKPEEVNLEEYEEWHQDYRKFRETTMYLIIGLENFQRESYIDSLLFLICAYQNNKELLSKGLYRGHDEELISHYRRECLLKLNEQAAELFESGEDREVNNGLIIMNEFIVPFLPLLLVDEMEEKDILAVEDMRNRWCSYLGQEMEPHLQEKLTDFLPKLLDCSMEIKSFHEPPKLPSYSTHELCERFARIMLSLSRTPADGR
Outline: as §1

[5] = target: T4, USP28 (UniProt Q96RU2)
T4 sequence (whole entry): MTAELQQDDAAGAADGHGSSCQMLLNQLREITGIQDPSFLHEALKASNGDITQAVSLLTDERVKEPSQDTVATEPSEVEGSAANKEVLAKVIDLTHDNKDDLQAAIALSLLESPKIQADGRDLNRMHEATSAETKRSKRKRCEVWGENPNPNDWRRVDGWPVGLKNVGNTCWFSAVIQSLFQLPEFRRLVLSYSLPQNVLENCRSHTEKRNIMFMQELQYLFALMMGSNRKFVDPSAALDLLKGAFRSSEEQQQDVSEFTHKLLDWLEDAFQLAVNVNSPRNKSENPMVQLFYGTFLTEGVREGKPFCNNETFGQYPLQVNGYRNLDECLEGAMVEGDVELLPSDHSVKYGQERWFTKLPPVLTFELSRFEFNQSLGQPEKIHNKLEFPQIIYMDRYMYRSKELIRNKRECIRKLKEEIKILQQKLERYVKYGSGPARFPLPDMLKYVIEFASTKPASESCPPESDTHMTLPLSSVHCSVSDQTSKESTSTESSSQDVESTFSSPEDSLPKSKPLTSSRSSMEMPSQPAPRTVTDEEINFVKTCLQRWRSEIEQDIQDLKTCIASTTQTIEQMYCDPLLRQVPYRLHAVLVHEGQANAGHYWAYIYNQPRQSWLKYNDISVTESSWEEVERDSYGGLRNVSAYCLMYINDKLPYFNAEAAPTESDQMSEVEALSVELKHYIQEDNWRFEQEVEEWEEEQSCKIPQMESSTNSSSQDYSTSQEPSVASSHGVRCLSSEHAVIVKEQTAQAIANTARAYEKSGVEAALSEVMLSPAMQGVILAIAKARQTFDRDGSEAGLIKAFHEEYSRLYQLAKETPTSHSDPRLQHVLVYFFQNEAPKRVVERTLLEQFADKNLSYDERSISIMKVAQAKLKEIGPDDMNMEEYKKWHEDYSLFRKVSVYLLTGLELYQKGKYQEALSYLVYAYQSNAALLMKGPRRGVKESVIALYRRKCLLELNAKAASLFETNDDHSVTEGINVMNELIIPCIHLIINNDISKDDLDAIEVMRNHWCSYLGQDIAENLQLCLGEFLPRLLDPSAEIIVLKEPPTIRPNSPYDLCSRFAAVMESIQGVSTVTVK
Outline: as §1

Measured: log2 ratio of Biotin-Ahx-Ub-VS probe labelling

O=C(CCl)N1CCCN(C(=O)c2ccc(Cl)cc2)CC1
inactive: [1] -0.449 | [2] -0.095 | [3] -0.433 | [4] -0.628 | [5] -0.618
